Assay results from PubChem BioAssay AID1159580 (chemical genetic matrix, 2015).
The whole screen tested about 5,500 compounds, of which about 2,000 (36%) were called active. Inconclusive results (about 18%) are left out. Some of the results follow. Unmarked numbers belong to inactive results. Cut-off read from the data, not from the text of the source: active = normalized growth mostly below about 0.91 (no sharp cut-off); inconclusive = no clear call, values can overlap the other calls; inactive = mostly above about 0.92.

Assay: chemical genetic growth profiling, strain panel (AID 1159580);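 note: tested at 20 µM; growth read once vehicle control cultures reached saturation at 30 °C; 1 = growth at the plate median or of vehicle wells; lower values mean less growth of the strain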
Conditions: growth OD
[1] = S. cerevisiae deletion strains, locus YHR030C, strain SLT2, stronger effect = lower value
[2] = S. cerevisiae deletion strains, locus YJL095W, strain BCK1, stronger effect = lower value

SMILES: CC(C)(C)[C@]1(O)CCN2C[C@H]3c4ccccc4CCc4cccc(c43)[C@@H]2C1
- normalized growth (S. cerevisiae deletion strains, locus YAL040C, strain CLN3, stronger effect = lower value): 0.999
- normalized growth (S. cerevisiae deletion strains, locus YDR363W, strain ESC2, stronger effect = lower value): 0.994
- normalized growth (S. cerevisiae deletion strains, locus YER002W, strain NOP16, stronger effect = lower value): 0.993
- normalized growth (S. cerevisiae deletion strains, locus YMR263W, strain SAP30, stronger effect = lower value): 1
- normalized growth (S. cerevisiae deletion strains, locus YNL128W, strain TEP1, stronger effect = lower value): 1.01
- normalized growth (S. cerevisiae deletion strains, locus YNL175C, strain NOP13, stronger effect = lower value): 1.03
- normalized growth (S. cerevisiae deletion strains, locus YNL197C, strain WHI3, stronger effect = lower value): 1.02
- normalized growth (S. cerevisiae deletion strains, locus YNL224C, strain SQS1, stronger effect = lower value): 1.02
- normalized growth (S. cerevisiae deletion strains, locus YNL322C, strain KRE1, stronger effect = lower value): 1.01
- normalized growth (S. cerevisiae deletion strains, locus YOR083W, strain WHI5 (second series), stronger effect = lower value): 1.05

SMILES: OC[C@@H](O)[C@H](O)[C@@H](O)[C@H](O)CO
- normalized growth [1]: 0.974
- normalized growth (S. cerevisiae deletion strains, locus YHR079C, strain IRE1, stronger effect = lower value): 0.995
- normalized growth [2]: 1
- normalized growth (S. cerevisiae deletion strains, locus YJR066W, strain TOR1, stronger effect = lower value): 0.936
- normalized growth (S. cerevisiae deletion strains, locus YLR113W, strain HOG1, stronger effect = lower value): 0.959
- normalized growth (S. cerevisiae deletion strains, locus YNL183C, strain NPR1, stronger effect = lower value): 0.941
- normalized growth (S. cerevisiae deletion strains, locus YOR231W, strain MKK1, stronger effect = lower value): 0.991
- normalized growth (S. cerevisiae deletion strains, locus YPL256C, strain CLN2, stronger effect = lower value): 0.964

SMILES: C[C@]12CCC3C(CC[C@H]4C[C@@H](Cl)CC[C@]34C)C1CCC2=O (stereo partly specified)
- normalized growth (S. cerevisiae deletion strains, locus YBR021W, strain FUR4, stronger effect = lower value): 0.947
- normalized growth (S. cerevisiae deletion strains, locus YBR229C, strain ROT2, stronger effect = lower value): 1.03
- normalized growth (S. cerevisiae deletion strains, locus YCL029C, strain bik1, stronger effect = lower value): 0.968
- normalized growth (S. cerevisiae deletion strains, locus YDL035C, strain GPR1, stronger effect = lower value): 0.921
- normalized growth (S. cerevisiae deletion strains, locus YDL074C, strain BRE1, stronger effect = lower value): 0.87
- normalized growth (S. cerevisiae deletion strains, locus YDL101C, strain DUN1, stronger effect = lower value): 0.997
- normalized growth (S. cerevisiae deletion strains, locus YDL134C, strain PPH21, stronger effect = lower value): 0.977
- normalized growth (S. cerevisiae deletion strains, locus YDL185W, strain tfp1, stronger effect = lower value): 1.02
- normalized growth (S. cerevisiae deletion strains, locus YDL192W, strain arf1, stronger effect = lower value): 0.956
- normalized growth (S. cerevisiae deletion strains, locus YDR101C, strain arx1, stronger effect = lower value): 1.01
- normalized growth (S. cerevisiae deletion strains, locus YDR150W, strain NUM1, stronger effect = lower value): 1.01
- normalized growth (S. cerevisiae deletion strains, locus YDR162C, strain NBP2, stronger effect = lower value): 0.885
- normalized growth (S. cerevisiae deletion strains, locus YDR318W, strain mcm21, stronger effect = lower value): 0.981
- normalized growth (S. cerevisiae deletion strains, locus YDR388W, stronger effect = lower value): 1.02
- normalized growth (S. cerevisiae deletion strains, locus YDR502C, strain sam2, stronger effect = lower value): 0.988
- normalized growth (S. cerevisiae deletion strains, locus YER110C, stronger effect = lower value): 1.02
- normalized growth (S. cerevisiae deletion strains, locus YER155C, strain BEM2, stronger effect = lower value): 1.02
- normalized growth (S. cerevisiae deletion strains, locus YER167W, strain BCK2, stronger effect = lower value): 0.983
- normalized growth (S. cerevisiae deletion strains, locus YGL078C, strain dbp3, stronger effect = lower value): 0.99
- normalized growth (S. cerevisiae deletion strains, locus YGL086W, strain mad1, stronger effect = lower value): 0.959
- normalized growth (S. cerevisiae deletion strains, locus YGL248W, strain PDE1, stronger effect = lower value): 0.972
- normalized growth (S. cerevisiae deletion strains, locus YGR078C, strain PAC10, stronger effect = lower value): 0.951
- normalized growth (S. cerevisiae deletion strains, locus YGR135W, strain pre9, stronger effect = lower value): 0.997
- normalized growth (S. cerevisiae deletion strains, locus YGR252W, strain gcn5, stronger effect = lower value): 0.993
- normalized growth [1]: 1.02
- normalized growth (S. cerevisiae deletion strains, locus YHR079C, strain IRE1 (second series), stronger effect = lower value): 1.02
- normalized growth (S. cerevisiae deletion strains, locus YHR094C, strain hxt1, stronger effect = lower value): 1.02
- normalized growth (S. cerevisiae deletion strains, locus YHR129C, strain ARP1, stronger effect = lower value): 0.987
- normalized growth (S. cerevisiae deletion strains, locus YHR200W, strain rpn10, stronger effect = lower value): 0.951
- normalized growth (S. cerevisiae deletion strains, locus YIL066C, strain RNR3, stronger effect = lower value): 0.957
- normalized growth (S. cerevisiae deletion strains, locus YIL073C, strain SPO22, stronger effect = lower value): 1.05
- normalized growth (S. cerevisiae deletion strains, locus YIL125W, strain kgd1, stronger effect = lower value): 1
- normalized growth (S. cerevisiae deletion strains, locus YIR030C, strain dcg1, stronger effect = lower value): 1.02
- normalized growth [2]: 0.952
- normalized growth (S. cerevisiae deletion strains, locus YJL134W, strain LCB3, stronger effect = lower value): 1.02
- normalized growth (S. cerevisiae deletion strains, locus YJL168C, strain set2, stronger effect = lower value): 1.04
- normalized growth (S. cerevisiae deletion strains, locus YJL187C, strain SWE1 (second series), stronger effect = lower value): 0.993
- normalized growth (S. cerevisiae deletion strains, locus YJR043C, strain POL32, stronger effect = lower value): 0.925
- normalized growth (S. cerevisiae deletion strains, locus YKL009W, strain mrt4, stronger effect = lower value): 1.02
- normalized growth (S. cerevisiae deletion strains, locus YKL068W, stronger effect = lower value): 1.01
- normalized growth (S. cerevisiae deletion strains, locus YKL085W, strain MDH1 (second series), stronger effect = lower value): 0.998
- normalized growth (S. cerevisiae deletion strains, locus YKL085W, strain MDH1, stronger effect = lower value): 0.998
- normalized growth (S. cerevisiae deletion strains, locus YKR001C, strain vps1, stronger effect = lower value): 0.937
- normalized growth (S. cerevisiae deletion strains, locus YLR039C, strain RIC1, stronger effect = lower value): 0.769
- normalized growth (S. cerevisiae deletion strains, locus YLR058C, strain SHM2, stronger effect = lower value): 0.984
- normalized growth (S. cerevisiae deletion strains, locus YLR102C, strain apc9, stronger effect = lower value): 1.01
- normalized growth (S. cerevisiae deletion strains, locus YLR268W, strain sec22, stronger effect = lower value): 0.982
- normalized growth (S. cerevisiae deletion strains, locus YLR330W, strain CHS5, stronger effect = lower value): 0.987
- normalized growth (S. cerevisiae deletion strains, locus YLR371W, strain rom2, stronger effect = lower value): 0.99
- normalized growth (S. cerevisiae deletion strains, locus YLR418C, strain cdc73, stronger effect = lower value): 0.849
- normalized growth (S. cerevisiae deletion strains, locus YML016C, strain PPZ1, stronger effect = lower value): 1.01
- normalized growth (S. cerevisiae deletion strains, locus YML032C, strain rad52, stronger effect = lower value): 0.993
- normalized growth (S. cerevisiae deletion strains, locus YML124C, strain tub3, stronger effect = lower value): 1.02
- normalized growth (S. cerevisiae deletion strains, locus YMR078C, strain ctf18, stronger effect = lower value): 1.03
- normalized growth (S. cerevisiae deletion strains, locus YMR223W, strain ubp8, stronger effect = lower value): 0.999
- normalized growth (S. cerevisiae deletion strains, locus YMR307W, strain GAS1, stronger effect = lower value): 1.06
- normalized growth (S. cerevisiae deletion strains, locus YNL067W, strain RPL9B, stronger effect = lower value): 0.986
- normalized growth (S. cerevisiae deletion strains, locus YNL233W, strain BNI4, stronger effect = lower value): 0.969
- normalized growth (S. cerevisiae deletion strains, locus YNL250W, strain rad50, stronger effect = lower value): 1.03
- normalized growth (S. cerevisiae deletion strains, locus YNL271C, strain bni1, stronger effect = lower value): 1.01
- normalized growth (S. cerevisiae deletion strains, locus YNL298W, strain CLA4, stronger effect = lower value): 0.967
- normalized growth (S. cerevisiae deletion strains, locus YNL307C, strain MCK1, stronger effect = lower value): 0.888 (active)
- normalized growth (S. cerevisiae deletion strains, locus YNR052C, strain pop2, stronger effect = lower value): 0.976
- normalized growth (S. cerevisiae deletion strains, locus YOL006C, strain TOP1, stronger effect = lower value): 0.863
- normalized growth (S. cerevisiae deletion strains, locus YOL012C, strain htz1): 0.88
- normalized growth (S. cerevisiae deletion strains, locus YOL147C, strain pex11, stronger effect = lower value): 0.972
- normalized growth (S. cerevisiae deletion strains, locus YOR061W, strain CKA2, stronger effect = lower value): 1.02
- normalized growth (S. cerevisiae deletion strains, locus YOR069W, strain VPS5, stronger effect = lower value): 1.01
- normalized growth (S. cerevisiae deletion strains, locus YOR136W, strain idh2, stronger effect = lower value): 1
- normalized growth (S. cerevisiae deletion strains, locus YOR144C, strain elg1, stronger effect = lower value): 1.01
- normalized growth (S. cerevisiae deletion strains, locus YOR184W, strain ser1, stronger effect = lower value): 0.733 (active)
- normalized growth (S. cerevisiae deletion strains, locus YOR316C, strain cot1, stronger effect = lower value): 1.02
- normalized growth (S. cerevisiae deletion strains, locus YPR119W, strain clb2, stronger effect = lower value): 1.03
- normalized growth (S. cerevisiae deletion strains, locus YPR141C, strain kar3, stronger effect = lower value): 1.03
- normalized growth (S. cerevisiae deletion strains, locus YPR163C, strain tif3, stronger effect = lower value): 0.969
- normalized growth (S. cerevisiae deletion strains, locus YPR167C, strain met16, stronger effect = lower value): 0.996
- normalized growth (S. cerevisiae deletion strains, strain wtn01, stronger effect = lower value): 0.967
- normalized growth (S. cerevisiae strains, strain wild type, stronger effect = lower value): 0.909
